High-throughput results (PubChem)
D3 antag – antagonists of human D3 dopamine receptor. hit rate 2.5% among 360,000. max response, negative = inhibition, %. D3R cells, DiscoveRx beta-arrestin luminescence, antagonist mode; active compounds read low. P35462; in the data active = max response below about -50%; inconclusive = no clear call, values can overlap the other calls; note: % is set by controls: 0 for no effect and ±100 for the full control effect
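Cells plated overnight at 1500 cells/well, then exposed to library compounds with dopamine controls for 90 minutes at 37 degrees C. DiscoveRx reagent added for 30–60 minutes at room temperature; luminescence read, quantitative HTS format.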
D1 ag – human D1 receptor agonism; P21728; HEK293 T-REx D1 cells, calcium flux, agonist mode; activation, % at 2 µM; hit rate 1% among 360,000; AID 504660; in the data active = activation above about 30%; note: 0% is about no effect
Target sequence (P21728 whole entry, looked up): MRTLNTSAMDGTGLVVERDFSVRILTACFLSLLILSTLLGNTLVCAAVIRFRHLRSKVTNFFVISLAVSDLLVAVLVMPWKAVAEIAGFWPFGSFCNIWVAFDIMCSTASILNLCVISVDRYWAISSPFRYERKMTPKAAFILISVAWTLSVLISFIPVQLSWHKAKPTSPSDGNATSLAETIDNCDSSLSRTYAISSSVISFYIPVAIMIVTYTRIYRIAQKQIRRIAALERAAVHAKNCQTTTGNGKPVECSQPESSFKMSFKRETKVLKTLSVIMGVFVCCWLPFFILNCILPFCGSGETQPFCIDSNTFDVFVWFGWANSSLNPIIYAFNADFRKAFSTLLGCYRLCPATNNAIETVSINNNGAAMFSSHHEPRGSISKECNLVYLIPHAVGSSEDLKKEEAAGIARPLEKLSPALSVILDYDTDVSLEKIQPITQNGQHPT
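Tetracycline-induced HEK293 TREx D1 cells, force-coupled to calcium signalling, were dye-loaded with a no-wash calcium kit. Compound was pin-added after a 10 s baseline. Fluorescence was read kinetically at 1 cycle/s for 180 s, with calcium rises flagged as agonism.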
D1 antagonist – human D1 dopamine receptor antagonism | HEK293 TREx D1 cells, calcium flux, dopamine EC80; active compounds read low | AID 504652 | hit rate 3.2% among 360,000 | activity change, negative = inhibition, % at 10 µM; in the data active = activity change below about -30%; note: % is set by controls: 0 for no effect and ±100 for the full control effect
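Calcium flux readout: force-coupled, inducible Hek293 Trex D1 line, cells induced overnight at 30 C with tetracycline, dye-loaded 30–90 min at RT. Antagonism scored against EC80 dopamine challenge given 180 s after compound.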
DRD3 agonist – D3 dopamine receptor (human) agonism. P35462. hit rate 0.58% among 410,000. D3R DiscoveRx beta-arrestin cells, luminescence, 90 min. max activation, %; in the data active = max activation above about 30%; note: 0% is about no effect
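Cells at 1500/well, incubated overnight, then treated with pinned compounds (dopamine as control) for 90 min at 37 degrees C. DiscoveRx reagent added for 30 - 60 minutes at room temperature; luminescence read.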
ERG-DNA inh – inhibitors of human ERG Ets domain-DNA interaction; P11308; fluorescence polarization, His-ERG Ets domain / labelled DNA; Potency, µM (doses to about 76.9 µM), inactives show top-dose FP activity, negative = inhibition, usual class: inhibitors; hit rate 0.028% among 370,000; active = well fitted inhibition curve with a large enough effect in the polarisation, with a control signal flat; inconclusive = small, poorly fitted or top-dose-only effect, or effect the other way, or a change in a side signal; inactive = no such curve, though single readings can be large or run the other way; the % refers to the polarisation;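 note: polarization taken with two DNA probes labelled with fluorescein and Texas red; potency is the fitted concentration of half-maximal effect; % of control where 0% means no effect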
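His-tagged ERG Ets domain (1 uM in the protein solution; 300mM KCl, 50mM Tris-HCl, 1mM EDTA, 1mM DTT, pH 7.5) received compound, then a probe mix of 5 nM fluorescein-DNA and 100nM Texas-615-DNA. Fluorescence polarization was read for both dyes.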
D1 potentiator – human D1 dopamine receptor positive modulation. AID 504651. HEK293 TREx D1 cells, calcium flux, dopamine EC20 potentiation. hit rate 0.036% among 360,000. P21728. potentiation, % at 10 µM; in the data active = potentiation above about 30%; note: 0% is about no effect
* hit, by the source's call; ? = inconclusive; nt = no result given. Shown are actives, neighbours in structure and some others; about 6.1% of the full set was active somewhere.

SMILES | D3 antag | D1 ag | D1 antagonist | DRD3 agonist | ERG-DNA inh | D1 potentiator
Cc1csc2ncnc(NC3CCN(Cc4ccccc4)CC3)c12 | -90* | 22 | -33* | -14 | 9% | -10
c1ccc(-c2nc(NCc3ccco3)c3ccccc3n2)nc1 | -56* | 2 | 5 | -16 | 12% | 8
O=[N+]([O-])c1ccc2n[nH]nc2c1 | -70* | 5 | -7 | -5 | -15% | -2
Cc1ccc(OCC(=O)Nc2ccc3c(c2)nc(CCN2CCN(c4ccccn4)CC2)n3C)cc1 | -3 | nt | nt | 7 | nt | nt
O=C(Nc1ccccc1N1CCCC1)c1ccc2c(c1)OCO2 | 24 | 2 | -9 | 0 | 0% | -6
C=CCn1ccc(=NC=C(C#N)C#N)c2ccccc21 | 7 | 31* | -6 | 6 | -1% | -12
Cc1ccc(OCC(=O)NCCN2CCCC2)cc1 | -21 | 3 | 5 | -1 | 4% | -4
OC(CN1CCC(Cc2ccccc2)CC1)c1ccccc1 (stereo not given) | -88* | 17 | -7 | -13 | 10% | -7
Cc1cc(N2CCN(c3ncccn3)CC2)nc2c(C)cccc12 | 18 | 3 | 14 | 36* | 7% | -3
Cc1ccc(C)c(S(=O)(=O)N2CCN(C(=O)CSc3ccccc3)CC2)c1 | -3 | -1 | -41* | 6 | -2% | -4
COc1ccc(N(CC(=O)N2CCN(Cc3ccc4c(c3)OCO4)CC2)S(C)(=O)=O)cc1OC | 23 | 0 | -11 | 1 | -4% | -4
COCCNC(=O)C1CCN(C(=O)c2cc3sccc3n2Cc2ccc(Cl)cc2)CC1 | nt | 15 | -24 | 11 | 2% | -5
CSc1cccc(CN2CCC(CO)(Cc3ccccc3)CC2)c1 | -23 | 19 | -5 | -6 | -11% | -5
CCN1CCN(C(=O)CS(=O)(=O)Cc2nc(-c3ccc(C)cc3)oc2C)CC1 | 3 | 2 | -31* | 2 | 2% | -7
CCN(CC)CCNC(=O)c1ccc(NC(=O)c2cccc(S(=O)(=O)N3CCCCCC3)c2)cc1 | 3 | nt | nt | -5 | nt | nt
CCOC(=O)N1CCN(CC(O)COCc2ccccc2)CC1 (stereo not given) | -24 | 2 | 18 | 1 | 0% | 5
NC(=S)NC1CC2C=CC1C2 (stereo not given) | 2 | 3 | 4 | -7 | -1% | 0
Cc1nc(NC(=O)c2ccccc2)sc1-c1cc(C(=O)NCCO)nn1Cc1ccccc1 | 3 | nt | nt | -1 | nt | nt
CC(=O)c1ccc(Cc2ccccc2)cc1 | 3 | 1 | 4 | 3 | -11% | -3
CC1=C(C(=O)OCc2ccccc2)C(c2cccc(Cl)c2Cl)NC(=O)N1CCCCCC(=O)O (stereo not given) | 17 | 2 | -33* | 0 | -4% | 0
O=[N+]([O-])c1ccc(-c2ccc(/C=N/Nc3nc(N4CCCC4)nc(N4CCCC4)n3)o2)cc1 | 48 | 76* | 18 | 22 | 11% | -2
NS(=O)(=O)c1ccc(CCNC(=O)c2cc(-c3cc(Cl)ccc3O)n[nH]2)cc1 | 3 | 0 | 6 | -2 | 3% | -2
O=C(C1CCC(CNS(=O)(=O)c2ccc(F)cc2)CC1)N1CCOCC1 (stereo not given) | 10 | 1 | 7 | -1 | -1% | -4
O=C(NCCCN1CCN(c2ccccc2F)CC1)C1CCN(S(=O)(=O)N2CCOCC2)CC1 | ? | 9 | -88* | 26 | 0% | -10
CSc1nnc(N2C(=O)C(O)=C(C(=O)c3ccco3)C2c2ccccc2F)s1 (stereo not given) | 2 | 98* | -1 | -4 | 21% | 2
SMILES | D3 antag | D1 ag | D1 antagonist | DRD3 agonist | ERG-DNA inh | D1 potentiator
O=C(N/N=C/c1cccs1)C(=O)Nc1cccc(Cl)c1 | 9 | 14 | -66* | 1 | -1% | -4
Nc1nc(-c2ccccc2)nn1C(=O)c1ccco1 | 7 | 3 | -34* | 3 | -3% | -6
Cc1c2cnn(-c3ccccc3)c(=O)c2c(C)n1CC(=O)NCc1ccc(Cl)cc1 | nt | 1 | -12 | 0 | -7% | 7
Cc1cc(C(=O)Nc2ccc(N3CCCC3)c(Cl)c2)ccc1[N+](=O)[O-] | 8 | 1 | -10 | 11 | 3% | -12
Cc1cc(C)c(C(=O)N2CCCC(N3CCN(c4cccc(C(F)(F)F)c4)CC3)C2)o1 (stereo not given) | -54* | 5 | -25 | -5 | -6% | -4
COC(=O)CN1C(=O)C(C)(C)c2cc(S(=O)(=O)Nc3ccc(C(C)C)cc3)ccc21 | nt | 17 | -1 | 4 | -1% | -4
COc1cc(-c2cc(C(=O)O)c3cc4ccccc4cc3n2)cc(OC)c1OC | 19 | nt | nt | -1 | nt | nt
O=C(N/N=C/c1ccc(N2CCOCC2)cc1)C1COc2ccccc2O1 (stereo not given) | -22 | 1 | -4 | -7 | -5% | -8
CN(CCc1ccccc1)C(=O)c1cc(COc2cccc(C(F)(F)F)c2)on1 | 16 | 3 | -9 | 1 | 7% | 8
CCC(C(=O)Nc1ccc(C(C)=O)cc1)n1c(C)c2cnn(-c3ccccc3)c(=O)c2c1C (stereo not given) | nt | 51* | -4 | -21 | 1% | -2
COc1ccccc1NC(=O)c1ccc(S(=O)(=O)N2CCC(C)CC2)cc1 | -22 | 2 | -32* | -3 | 2% | -4
N#C/C(=C\c1ccc(O)cc1)C(=O)NCc1ccccc1 | -9 | 15 | -19 | -2 | -7% | 0
O=C(c1cc(-c2ccc(Cl)c(Cl)c2)on1)N1CCN(c2ccccc2)CC1 | 20 | 6 | -31* | 0 | 1% | -7
CCOC(=O)c1c(S(=O)(=O)N2CCC(C(=O)N3CCN(c4cc(C)ccc4C)CC3)CC2)c(C)n(C)c1C | nt | 0 | -92* | -13 | 9% | -2
CCN1C(=O)[C@H]2[C@@H](c3ccc(C)cc3)N3C(=O)N(c4ccc(C(F)(F)F)cc4)C(=O)[C@@]3(CC(C)C)[C@H]2C1=O | 2 | 2 | 0 | 5 | -1% | -4
CSCC(=O)N1CCCC(CO)(Cc2ccccc2C)C1 (stereo not given) | -6 | 2 | -53* | -10 | 2% | -2
Cc1cc(-c2ccc(C)c(S(=O)(=O)NCCCN3CCCCCC3)c2)on1 | -18 | 0 | 2 | -14 | 7% | 9
O=C(c1ccccc1)c1nn(-c2cccc(Cl)c2)c2nc(-c3ccccc3)cc(=O)n12 | 5 | 1 | -74* | -7 | 0% | 1
CC1(c2nc3ccccc3[nH]2)c2ccccc2C(=O)N1Cc1ccccc1 (stereo not given) | -55* | nt | nt | -7 | nt | nt
COc1cc(Cc2cc(N)nc(N)n2)cc(OC)c1OC | 6 | 1 | 9 | 6 | 10% | -2
CCn1cc(CN2CCc3c([nH]c4ccccc34)C2c2cccc(O)c2)c(C)n1 (stereo not given) | -1 | 2 | -8 | -9 | 0% | -10
